# Experimental data taken from ChEMBL document CHEMBL3988442, “University of Dundee, Small-Polar-MMV Screening Library” (2021).
# For some assays here: Entries with a potency or affinity are not part of this list.
# Experiments:
# Set-up in all cases: scale not given: direction of the effect not stated beside the values
# [1] = biological target: Protein translocase subunit SecA (Escherichia coli (strain K12)) (UniProt P10408); experiment: Assay to Identify E. coli SecA ATPase Inhibitors; format: functional; conditions: 30 µM
# [2] = biological target: T1, Ubiquitin-activating enzyme e1, putative (Leishmania donovani (strain BPK282A1)) (UniProt E9BSI1); experiment: Leishmania donovani Ubiquitin Activating Enzyme (LdE1); format: functional; conditions: 30 µM
# T1 sequence (whole entry): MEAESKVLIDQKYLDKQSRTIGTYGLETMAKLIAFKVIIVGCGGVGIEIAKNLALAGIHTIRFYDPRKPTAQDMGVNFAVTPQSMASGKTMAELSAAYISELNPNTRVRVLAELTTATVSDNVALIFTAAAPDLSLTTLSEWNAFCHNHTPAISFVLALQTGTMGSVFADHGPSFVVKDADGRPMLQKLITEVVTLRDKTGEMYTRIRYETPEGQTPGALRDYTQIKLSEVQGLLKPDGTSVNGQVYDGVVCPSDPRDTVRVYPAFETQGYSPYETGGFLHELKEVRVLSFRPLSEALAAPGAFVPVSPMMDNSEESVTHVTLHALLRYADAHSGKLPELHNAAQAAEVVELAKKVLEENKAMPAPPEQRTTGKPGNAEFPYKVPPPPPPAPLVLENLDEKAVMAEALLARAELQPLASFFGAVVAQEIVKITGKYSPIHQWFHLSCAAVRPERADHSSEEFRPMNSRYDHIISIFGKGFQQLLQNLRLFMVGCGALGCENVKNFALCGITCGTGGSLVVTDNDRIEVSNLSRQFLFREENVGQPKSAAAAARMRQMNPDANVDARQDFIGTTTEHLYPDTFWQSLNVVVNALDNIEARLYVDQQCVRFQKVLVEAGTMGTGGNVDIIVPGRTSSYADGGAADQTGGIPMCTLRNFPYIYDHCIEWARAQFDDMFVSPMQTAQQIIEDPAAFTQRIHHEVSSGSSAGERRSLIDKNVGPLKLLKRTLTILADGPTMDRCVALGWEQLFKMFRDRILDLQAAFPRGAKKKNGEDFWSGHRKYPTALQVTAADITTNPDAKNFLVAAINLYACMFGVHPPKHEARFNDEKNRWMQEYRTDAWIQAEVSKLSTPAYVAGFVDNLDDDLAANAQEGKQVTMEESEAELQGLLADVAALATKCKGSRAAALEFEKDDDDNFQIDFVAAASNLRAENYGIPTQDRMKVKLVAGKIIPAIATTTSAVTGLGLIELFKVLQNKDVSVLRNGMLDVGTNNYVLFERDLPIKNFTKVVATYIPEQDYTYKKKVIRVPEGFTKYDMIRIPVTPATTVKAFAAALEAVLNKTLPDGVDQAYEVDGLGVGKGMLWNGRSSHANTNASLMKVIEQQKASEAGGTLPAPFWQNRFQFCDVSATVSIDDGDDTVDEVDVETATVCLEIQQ
# [3] = biological target: AMP-activated protein kinase, AMPK (Homo sapiens) (UniProt P54646+O43741+P54619+Q9UGJ0+Q9Y478+Q13131+Q9UGI9); experiment: AMP-dependent Kinase enzyme assay. An in vitro enzyme assay that detects ADP turnover that is directly proportional to AMPK activity. This uses naive AMPK that is activated during the assay with MK-8722; format: functional; conditions: 30 µM
# [4] = biological target: Sialic acid-binding Ig-like lectin 9 (Homo sapiens) (UniProt Q9Y336); experiment: Hs-Siglec9 ALPHAscreen SOP 20170721; conditions: 10 µM
# Trypanosoma cruzi = experiment: Trypanosoma cruzi phosphomannomutase and mannose-1-phosphate guanylyltransferase assay; format: functional; conditions: 10 µM
# [5] = biological target: T2, Arginase-2, mitochondrial (Homo sapiens) (UniProt P78540); experiment: in vitro enzyme assay to detect the production of urea directly proportional to the activity of Arginase II; format: functional; conditions: 33.3 µM; also: in the data most compounds retested in dose-response had high values
# T2 sequence (whole entry): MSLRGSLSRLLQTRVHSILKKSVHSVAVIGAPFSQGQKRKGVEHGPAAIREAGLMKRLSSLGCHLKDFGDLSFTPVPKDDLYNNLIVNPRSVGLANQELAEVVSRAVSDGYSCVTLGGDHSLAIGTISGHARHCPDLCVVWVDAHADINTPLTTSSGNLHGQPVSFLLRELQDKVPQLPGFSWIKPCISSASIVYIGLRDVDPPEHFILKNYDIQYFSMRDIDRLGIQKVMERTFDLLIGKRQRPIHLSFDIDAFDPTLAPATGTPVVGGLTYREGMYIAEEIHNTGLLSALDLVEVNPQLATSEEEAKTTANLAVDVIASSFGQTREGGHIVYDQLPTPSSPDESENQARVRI
# [6] = biological target: T3, Proteasome subunit beta (Trypanosoma cruzi) (UniProt O96673); experiment: Trypanosoma cruzi proteasome chymotrypsin-like activity (TcProtChymo) assay.; also: in the data most compounds retested in dose-response had high values; format: functional; conditions: 9.37 µM
# T3 sequence (whole entry): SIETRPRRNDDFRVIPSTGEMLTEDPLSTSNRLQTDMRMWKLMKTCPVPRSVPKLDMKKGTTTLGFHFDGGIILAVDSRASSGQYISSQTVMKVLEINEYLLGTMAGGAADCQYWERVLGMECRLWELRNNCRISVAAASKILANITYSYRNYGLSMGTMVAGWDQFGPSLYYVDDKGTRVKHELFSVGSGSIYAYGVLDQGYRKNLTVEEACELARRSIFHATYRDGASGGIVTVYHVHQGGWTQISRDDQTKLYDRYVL
# Homo sapiens = species: Homo sapiens; experiment: To identify inhibition of the IFN signalling (Jak-Stat) pathway via expression of an eGFP reporter gene under the control of an IFN-stimulated response element (ISRE) containing MxA promoter.; format: functional; conditions: 30 µM
# [7] = biological target: T4, Tyrosyl-tRNA synthetase, putative (Trypanosoma cruzi (strain CL Brener)) (UniProt Q4DSP6); experiment: Trypanosoma cruzi tyrosyl tRNA synthetase (TcYRS) _High Tyrosine SOP; format: functional; conditions: 30 µM; also: in the data most compounds retested in dose-response had high values
# T4 sequence (whole entry): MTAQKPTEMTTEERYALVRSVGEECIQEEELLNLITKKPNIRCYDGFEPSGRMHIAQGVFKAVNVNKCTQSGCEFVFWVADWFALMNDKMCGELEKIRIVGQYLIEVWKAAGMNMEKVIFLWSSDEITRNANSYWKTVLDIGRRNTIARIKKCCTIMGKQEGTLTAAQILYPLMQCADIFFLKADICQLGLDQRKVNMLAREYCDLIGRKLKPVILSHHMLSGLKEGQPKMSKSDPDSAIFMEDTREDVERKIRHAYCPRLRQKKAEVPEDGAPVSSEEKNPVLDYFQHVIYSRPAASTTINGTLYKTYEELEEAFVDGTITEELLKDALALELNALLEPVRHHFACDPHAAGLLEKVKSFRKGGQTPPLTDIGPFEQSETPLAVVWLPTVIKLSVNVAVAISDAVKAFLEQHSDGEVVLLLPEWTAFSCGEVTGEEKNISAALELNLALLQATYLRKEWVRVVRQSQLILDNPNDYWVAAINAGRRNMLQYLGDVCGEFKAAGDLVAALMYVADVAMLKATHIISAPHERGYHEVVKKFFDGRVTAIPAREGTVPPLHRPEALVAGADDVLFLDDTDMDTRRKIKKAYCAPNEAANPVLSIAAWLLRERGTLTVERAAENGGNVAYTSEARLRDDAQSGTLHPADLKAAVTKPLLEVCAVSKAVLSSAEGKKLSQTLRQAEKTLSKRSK
# [8] = biological target: T4, Tyrosyl-tRNA synthetase, putative (Trypanosoma cruzi (strain CL Brener)); experiment: Trypanosoma cruzi tyrosyl tRNA synthetase (TcYRS) SOP; format: functional; conditions: 30 µM
# [9] = biological target: Chromo domain-containing protein 1 (Saccharomyces cerevisiae (strain ATCC 204508 / S288c) (Baker's yeast)) (UniProt P32657); experiment: ScCHD-1 Enzyme Inhibition Assay; format: functional; conditions: 30 µM; also: in the data most compounds retested in dose-response had high values
# Sequence of Chromo domain-containing protein 1 (Saccharomyces cerevisiae (strain ATCC 204508 / S288c) (Baker's yeast)) (P32657 whole entry, the tested form may be a part): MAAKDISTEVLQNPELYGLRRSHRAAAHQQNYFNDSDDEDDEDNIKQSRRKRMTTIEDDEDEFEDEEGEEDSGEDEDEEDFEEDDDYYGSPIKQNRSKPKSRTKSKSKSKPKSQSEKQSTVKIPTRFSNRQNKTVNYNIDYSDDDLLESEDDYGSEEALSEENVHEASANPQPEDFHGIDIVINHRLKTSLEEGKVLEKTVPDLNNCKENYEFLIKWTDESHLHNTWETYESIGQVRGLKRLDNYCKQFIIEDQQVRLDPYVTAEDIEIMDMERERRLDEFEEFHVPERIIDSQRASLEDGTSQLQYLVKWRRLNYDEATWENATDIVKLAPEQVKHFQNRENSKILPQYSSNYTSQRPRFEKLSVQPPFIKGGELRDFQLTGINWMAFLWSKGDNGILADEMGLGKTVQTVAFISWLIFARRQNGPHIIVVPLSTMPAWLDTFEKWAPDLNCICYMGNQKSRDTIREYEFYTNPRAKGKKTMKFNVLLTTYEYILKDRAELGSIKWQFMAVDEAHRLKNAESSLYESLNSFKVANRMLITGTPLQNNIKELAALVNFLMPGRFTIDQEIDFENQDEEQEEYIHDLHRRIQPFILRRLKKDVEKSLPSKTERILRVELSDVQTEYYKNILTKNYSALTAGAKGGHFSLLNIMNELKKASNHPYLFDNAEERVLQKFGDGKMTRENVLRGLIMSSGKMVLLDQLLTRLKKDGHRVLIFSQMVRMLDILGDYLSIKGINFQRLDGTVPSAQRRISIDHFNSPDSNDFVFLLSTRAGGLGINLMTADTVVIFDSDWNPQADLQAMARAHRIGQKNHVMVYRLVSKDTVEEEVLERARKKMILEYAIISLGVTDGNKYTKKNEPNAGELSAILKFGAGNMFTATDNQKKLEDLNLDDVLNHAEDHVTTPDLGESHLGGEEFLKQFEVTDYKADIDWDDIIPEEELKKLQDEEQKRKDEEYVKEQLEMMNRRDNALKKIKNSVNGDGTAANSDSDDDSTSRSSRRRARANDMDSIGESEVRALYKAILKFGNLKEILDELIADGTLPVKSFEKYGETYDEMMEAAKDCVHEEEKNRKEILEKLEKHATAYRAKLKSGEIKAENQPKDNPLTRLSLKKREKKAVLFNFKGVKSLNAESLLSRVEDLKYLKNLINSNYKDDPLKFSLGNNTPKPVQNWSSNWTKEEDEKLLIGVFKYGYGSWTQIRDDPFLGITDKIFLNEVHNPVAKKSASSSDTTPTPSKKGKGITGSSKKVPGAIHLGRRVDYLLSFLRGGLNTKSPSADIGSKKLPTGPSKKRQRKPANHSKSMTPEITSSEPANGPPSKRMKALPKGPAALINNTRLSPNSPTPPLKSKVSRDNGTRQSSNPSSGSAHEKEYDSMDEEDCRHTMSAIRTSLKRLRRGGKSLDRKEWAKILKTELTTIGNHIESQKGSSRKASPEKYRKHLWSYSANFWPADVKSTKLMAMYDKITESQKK
# Sequence of Sialic acid-binding Ig-like lectin 9 (Homo sapiens) (Q9Y336 whole entry): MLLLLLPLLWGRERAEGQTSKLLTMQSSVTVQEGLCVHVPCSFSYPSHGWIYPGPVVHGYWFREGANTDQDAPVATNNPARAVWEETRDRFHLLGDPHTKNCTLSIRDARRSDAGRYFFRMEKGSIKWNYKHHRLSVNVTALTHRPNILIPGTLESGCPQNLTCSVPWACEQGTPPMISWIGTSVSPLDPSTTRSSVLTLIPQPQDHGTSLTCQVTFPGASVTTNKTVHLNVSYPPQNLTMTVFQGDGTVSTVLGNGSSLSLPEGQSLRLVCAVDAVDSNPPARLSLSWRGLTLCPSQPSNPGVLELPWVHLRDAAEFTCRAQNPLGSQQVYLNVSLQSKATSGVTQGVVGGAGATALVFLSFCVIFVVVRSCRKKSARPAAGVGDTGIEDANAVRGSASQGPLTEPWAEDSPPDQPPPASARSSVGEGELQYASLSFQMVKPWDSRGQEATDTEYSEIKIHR
# Sequence of Protein translocase subunit SecA (Escherichia coli (strain K12)) (P10408 whole entry): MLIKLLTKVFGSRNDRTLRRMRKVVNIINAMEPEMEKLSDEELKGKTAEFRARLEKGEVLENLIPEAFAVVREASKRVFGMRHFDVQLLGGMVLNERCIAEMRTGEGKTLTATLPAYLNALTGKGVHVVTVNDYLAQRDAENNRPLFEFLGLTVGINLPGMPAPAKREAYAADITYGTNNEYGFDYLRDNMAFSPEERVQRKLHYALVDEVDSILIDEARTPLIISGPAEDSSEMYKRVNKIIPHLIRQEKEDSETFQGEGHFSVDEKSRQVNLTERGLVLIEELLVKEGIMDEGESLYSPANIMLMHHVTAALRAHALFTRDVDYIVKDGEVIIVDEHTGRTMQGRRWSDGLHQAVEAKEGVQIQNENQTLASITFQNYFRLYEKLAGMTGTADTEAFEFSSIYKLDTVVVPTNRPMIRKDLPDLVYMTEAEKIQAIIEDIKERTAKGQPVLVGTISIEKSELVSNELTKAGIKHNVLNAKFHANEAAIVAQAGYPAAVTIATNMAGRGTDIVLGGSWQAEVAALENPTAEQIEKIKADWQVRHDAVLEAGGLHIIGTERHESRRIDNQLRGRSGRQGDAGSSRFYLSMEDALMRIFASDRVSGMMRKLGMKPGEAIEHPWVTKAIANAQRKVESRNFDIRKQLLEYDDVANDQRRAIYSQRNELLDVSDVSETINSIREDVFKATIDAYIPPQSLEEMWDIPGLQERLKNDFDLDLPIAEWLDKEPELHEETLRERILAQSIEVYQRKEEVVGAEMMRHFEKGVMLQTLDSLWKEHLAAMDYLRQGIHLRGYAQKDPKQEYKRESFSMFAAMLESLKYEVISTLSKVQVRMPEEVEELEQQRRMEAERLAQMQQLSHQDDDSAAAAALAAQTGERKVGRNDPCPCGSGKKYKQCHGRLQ
SMILES,Percent Effect [1] [%],Percent Effect [2] [%],Percent Effect [3] [%],Percent Effect [4] [%],Percent Effect (Trypanosoma cruzi) [%],Percent Effect [5] [%],Percent Effect [6] [%],Percent Effect (Homo sapiens) [%],Percent Effect [7] [%],Percent Effect [8] [%],Percent Effect [9] [%]
CN(Cc1ccccc1)C1COC2(CCN(Cc3nccs3)CC2)C1 (stereo unspecified),-6.64,13.3,-9.84,1.43,3.09,-51.1,4.79,-4.42,4.17,7.5,-9.89
CCn1ccnc1CN1CCN(C(C)C(=O)N2CCC(C)CC2)CC1 (stereo unspecified),-2.02,2.7,-8.85,9.21,2.88,-3.14,15.4,11,3.96,11,-4.46
CCn1cc(NC(=O)C2CCN(Cc3noc(C(C)C)n3)CC2)cn1,-2.1,8.86,0.341,3.03,-1.74,-0.645,10.3,8.77,9.38,22.8,-19.2
Cc1noc(C)c1-c1cncc(C2CCCN2Cc2ccncc2)n1 (stereo unspecified),1.38,1.35,12,8.81,0.79,0.696,6.08,32.8,2.15,1.3,-9.13
COc1cc(CNC(=O)NCCCF)cc(Br)c1OC,-5.95,-2.67,3.23,-1.26,-2.24,0,-0.174,25.5,1.64,1.24,1.39
c1cn(Cc2nnc(C3CCN(c4nccs4)CC3)n2C2CC2)cn1,-3.22,16,0.541,19.9,4.77,13,9.59,7.24,7.1,8.64,90.7
O=C([C@H]1COC[C@H]2CN(C3CCCC3)C[C@H]21)N1CCCCO1,-1.86,0,2.27,5.11,-0.579,-51.4,2.39,-22.5,0,-5,-3.46
Cc1nc(CN2CCN(CC(=O)Nc3c(C)cccc3C)CC2)no1,-3.96,10.4,-0.791,-7.52,5.58,1.9,15,-5.46,7.62,18.8,-17.5
Cc1cc2c(=O)n3c(nc2s1)CCN(C(=O)c1ccncc1)CC3,0.412,1.35,20.6,7.55,-4.74,3.02,9.98,0.756,2.15,6.49,-4.17
O=C(NCCc1cccc(O)c1)NC1CCN(c2ccccc2)C1=O (stereo unspecified),-7.43,0,2.02,-1.23,-2.82,1.04,11.7,-6.77,-1.64,1.24,-4.31
O=C(c1ccc2c(c1)OCO2)N1CCCC(n2cccn2)C1 (stereo unspecified),-1.59,10.8,-7.46,-3.52,7.64,-4.01,3.24,27.9,8.37,11.1,-7.12
Cn1cc(C[C@H]2[C@H](O)CCN2CC2CC2)cn1,-2.02,-2.7,6.23,1.34,1.27,-32.8,11.2,1.21,5.41,5.13,0.853
CC(=O)N1CCN(C(=O)NCc2csc(Br)c2)CC1,-7.09,2.7,4.94,5.56,0.0929,-0.554,-3.77,6.02,7.92,1.22,-0.334
Cc1cc(O)nc(C2CCCN(Cc3ccncc3)C2)n1 (stereo unspecified),-0.276,14.9,4.7,-7.91,3.75,-0.696,10.4,-0.951,1.07,11.7,-12.3
O=C(Nc1nccs1)N1CCCC(N2CCNC2=O)C1 (stereo unspecified),-3.07,11,7.04,15.8,0.196,17.3,21.1,2.14,4.3,22.5,-6.39
COc1c(CNC2CCN(C(=O)C3CC3)CC2)c(C(C)C)nn1C,-4.71,21.1,-4.53,-2.41,-4.95,1.44,-0.0846,15.4,6.4,18.5,-3.47
